The source of these data is publication PMC8384837, “Expanding the binding specificity for RNA recognition by a PUF domain”.

Common to all, as to assay: yeast three-hybrid, YBZ-1, SC-Leu-His + 0.5 mM 3-AT, 4 days
Holding throughout (settings): tags: N-Gal4 AD-HA kept; label: inside an RPR1-promoter hybrid RNA with tandem MS2 sites; ssRNA

One test has as its target PUM1 PUF domain R5-ARK (Homo sapiens, UniProt Q14671 828-1176, C1007A;Q1011K). Put shortly: (§1)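 Pumilio-1 PUF domain libraries, randomized (NNK) at the three base-contacting residues of each repeat, were co-expressed with matching RNA elements from a centromeric plasmid in strain YBZ-1 (LexA–MS2 coat fusion, HIS3 reporter). Transformants were plated on SC-Leu (input) and SC-Leu-His + 0.5 mM 3-AT (selection) for four days, and repeat regions were PCR-amplified and Illumina-sequenced. The interaction score is the log2 change in variant frequency from input to selection, with pseudocount 1 where absent.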

In another test the target is PUM1 PUF domain R5-LHI (Homo sapiens, UniProt Q14671 828-1176, C1007L;R1008H;Q1011I). Put shortly: as §1
The next test concerns the target PUM1 PUF domain R7-RCR (Homo sapiens, UniProt Q14671 828-1176, S1079R;N1080C;E1083R). The gist of the method: as §1
The target of another test is T1, PUM1 PUF domain R6-LWT (Homo sapiens, UniProt Q14671 828-1176, N1043L;Y1044W;Q1047T).
T1 sequence: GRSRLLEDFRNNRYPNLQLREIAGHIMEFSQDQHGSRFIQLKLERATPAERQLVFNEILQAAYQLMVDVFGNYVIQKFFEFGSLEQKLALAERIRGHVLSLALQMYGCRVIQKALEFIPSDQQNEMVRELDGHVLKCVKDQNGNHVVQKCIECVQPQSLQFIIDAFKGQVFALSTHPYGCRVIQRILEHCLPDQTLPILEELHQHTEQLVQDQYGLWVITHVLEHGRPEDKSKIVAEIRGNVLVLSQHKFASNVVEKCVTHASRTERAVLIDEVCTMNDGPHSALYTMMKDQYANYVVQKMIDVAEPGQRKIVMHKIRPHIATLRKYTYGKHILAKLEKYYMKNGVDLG
The gist of the method:
as §1

The next test concerns the target PUM1 PUF domain R2-MWG (Homo sapiens, UniProt Q14671 828-1176, N899M;Y900W;Q903G). Put shortly:
as §1

The target in a further test is PUM1 PUF domain R2-SWF (Homo sapiens, UniProt Q14671 828-1176, N899S;Y900W;Q903F). Put shortly:
as §1

The target in the next test is PUM1 PUF domain R4-LNC (Homo sapiens, UniProt Q14671 828-1176, N971L;H972N;Q975C). Put shortly: as §1
For the next test, the target named is PUM1 PUF domain R4-WAV (Homo sapiens, UniProt Q14671 828-1176, N971W;H972A;Q975V). The gist of the method:
as §1

For the next test, the target named is PUM1 PUF domain R5-NGR (Homo sapiens, UniProt Q14671 828-1176, C1007N;R1008G;Q1011R). Put shortly:
as §1

In the next test the target is PUM1 PUF domain R3-FSN (Homo sapiens, UniProt Q14671 828-1176, C935F;R936S;Q939N). Put shortly: as §1
The next test deals with PUM1 PUF domain R3-MRW (Homo sapiens, UniProt Q14671 828-1176, C935M;Q939W). Put shortly:
as §1

The target in the next test is PUM1 PUF domain R3-RMW (Homo sapiens, UniProt Q14671 828-1176, C935R;R936M;Q939W). Put shortly: as §1
For the next test, the target named is PUM1 PUF domain R3-RSR (Homo sapiens, UniProt Q14671 828-1176, C935R;R936S;Q939R). Put shortly:
as §1

A further test deals with PUM1 PUF domain R1-RSQ (Homo sapiens, UniProt Q14671 828-1176, S863R;R864S). Put shortly:
as §1

A further test deals with PUM1 PUF domain R1-SWR (Homo sapiens, UniProt Q14671 828-1176, R864W;Q867R). Put shortly:
as §1

The target of the next test is PUM1 PUF domain R8-HFT (Homo sapiens, UniProt Q14671 828-1176, N1122H;Y1123F;Q1126T). The gist of the method: as §1
The target in the next test is PUM1 PUF domain R8-QWK (Homo sapiens, UniProt Q14671 828-1176, N1122Q;Y1123W;Q1126K). The gist of the method:
as §1

For a further test, the target named is PUM1 PUF domain R4-AHV (Homo sapiens, UniProt Q14671 828-1176, N971A;Q975V). Put shortly:
as §1

The target of another test is PUM1 PUF domain R4-PYF (Homo sapiens, UniProt Q14671 828-1176, N971P;H972Y;Q975F). Put shortly: as §1
The target of a further test is PUM1 PUF domain R5-RYP (Homo sapiens, UniProt Q14671 828-1176, C1007R;R1008Y;Q1011P). The gist of the method:
as §1

PUM1 PUF domain R4-WAV, sequence (Q14671 828-1176 N971W/H972A/Q975V): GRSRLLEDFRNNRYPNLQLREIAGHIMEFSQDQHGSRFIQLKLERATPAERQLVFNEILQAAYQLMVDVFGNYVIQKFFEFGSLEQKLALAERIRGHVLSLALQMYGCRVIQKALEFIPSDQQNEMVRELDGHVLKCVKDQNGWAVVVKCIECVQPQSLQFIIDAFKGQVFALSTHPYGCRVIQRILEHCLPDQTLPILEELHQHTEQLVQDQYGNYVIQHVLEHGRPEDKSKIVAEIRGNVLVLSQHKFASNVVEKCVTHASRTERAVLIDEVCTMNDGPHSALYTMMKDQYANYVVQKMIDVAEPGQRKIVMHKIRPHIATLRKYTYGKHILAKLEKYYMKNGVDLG

For “GGCUAGAACUAGUGGAUCCCCCGGCGCCCGGCGGCUCGAGCCCGGGUAAGUGUUAAUAGUCUGCAUGCCGCCGGGCGCCAUGCCUGCAGGUCGACUCUAGAAAACAUG”, the binding signal is 3.13 log2 enrichment (interaction score) with PUM1 PUF domain R5-ARK and 3.78 log2 enrichment (interaction score) with PUM1 PUF domain R5-LHI.

Take “GGCUAGAACUAGUGGAUCCCCCGGCGCCCGGCGGCUCGAGCCCGGGUAAGUUUAAAUAGUCUGCAUGCCGCCGGGCGCCAUGCCUGCAGGUCGACUCUAGAAAACAUG”: the binding signal with PUM1 PUF domain R7-RCR is 5.68 log2 enrichment (interaction score).

Consider “GGCUAGAACUAGUGGAUCCCCCGGCGCCCGGCGGCUCGAGCCCGGGUAAGUGAAAAUAGUCUGCAUGCCGCCGGGCGCCAUGCCUGCAGGUCGACUCUAGAAAACAUG”, for which, in the test with PUM1 PUF domain R6-LWT, the binding signal was 2.9 log2 enrichment (interaction score).

For “GGCUAGAACUAGUGGAUCCCCCGGCGCCCGGCGGCUCGAGCCCGGGUAAGUGUAAAAAGUCUGCAUGCCGCCGGGCGCCAUGCCUGCAGGUCGACUCUAGAAAACAUG”, the figures for the binding signal with PUM1 PUF domain R2-MWG and in the test with PUM1 PUF domain R2-SWF were 1.87 log2 enrichment (interaction score) and 2.22 log2 enrichment (interaction score), respectively.

Turning to “GGCUAGAACUAGUGGAUCCCCCGGCGCCCGGCGGCUCGAGCCCGGGUAAGUGUAUAUAGUCUGCAUGCCGCCGGGCGCCAUGCCUGCAGGUCGACUCUAGAAAACAUG”, the binding signal in the test with PUM1 PUF domain R4-LNC is 2.66 log2 enrichment (interaction score); with PUM1 PUF domain R4-WAV, 5.71 log2 enrichment (interaction score).

As to “GGCUAGAACUAGUGGAUCCCCCGGCGCCCGGCGGCUCGAGCCCGGGUAAGUGUCAAUAGUCUGCAUGCCGCCGGGCGCCAUGCCUGCAGGUCGACUCUAGAAAACAUG”, the binding signal was 0.39 log2 enrichment (interaction score) in the test with PUM1 PUF domain R5-ARK, 2.58 log2 enrichment (interaction score) with PUM1 PUF domain R5-NGR and 0.32 log2 enrichment (interaction score) with PUM1 PUF domain R5-LHI.

As to “GGCUAGAACUAGUGGAUCCCCCGGCGCCCGGCGGCUCGAGCCCGGGUAAGUGUAAGUAGUCUGCAUGCCGCCGGGCGCCAUGCCUGCAGGUCGACUCUAGAAAACAUG”, the binding signal is 2.79 log2 enrichment (interaction score) with PUM1 PUF domain R3-FSN and 5.09 log2 enrichment (interaction score) in the test with PUM1 PUF domain R3-MRW.

On to “GGCUAGAACUAGUGGAUCCCCCGGCGCCCGGCGGCUCGAGCCCGGGUAAGUGUAAUUAGUCUGCAUGCCGCCGGGCGCCAUGCCUGCAGGUCGACUCUAGAAAACAUG”, for which the binding signal with PUM1 PUF domain R3-RMW is 2.28 log2 enrichment (interaction score); with PUM1 PUF domain R3-RSR, 3.41 log2 enrichment (interaction score); in the test with PUM1 PUF domain R3-MRW it was 2.07 log2 enrichment (interaction score).

For “GGCUAGAACUAGUGGAUCCCCCGGCGCCCGGCGGCUCGAGCCCGGGUAAGUGUAAAUCGUCUGCAUGCCGCCGGGCGCCAUGCCUGCAGGUCGACUCUAGAAAACAUG”, the binding signal with PUM1 PUF domain R1-RSQ was 4.74 log2 enrichment (interaction score); with PUM1 PUF domain R1-SWR, 3.04 log2 enrichment (interaction score).

Regarding “GGCUAGAACUAGUGGAUCCCCCGGCGCCCGGCGGCUCGAGCCCGGGUAAGUGUAAAGAGUCUGCAUGCCGCCGGGCGCCAUGCCUGCAGGUCGACUCUAGAAAACAUG”, the binding signal with PUM1 PUF domain R2-MWG was 3.95 log2 enrichment (interaction score).

For “GGCUAGAACUAGUGGAUCCCCCGGCGCCCGGCGGCUCGAGCCCGGGUAAGUGUACAUAGUCUGCAUGCCGCCGGGCGCCAUGCCUGCAGGUCGACUCUAGAAAACAUG”, the binding signal with PUM1 PUF domain R4-WAV is 2.23 log2 enrichment (interaction score).

In the case of “GGCUAGAACUAGUGGAUCCCCCGGCGCCCGGCGGCUCGAGCCCGGGUAAGUCUAAAUAGUCUGCAUGCCGCCGGGCGCCAUGCCUGCAGGUCGACUCUAGAAAACAUG”, the binding signal in the test with PUM1 PUF domain R7-RCR is 4.6 log2 enrichment (interaction score).

For “GGCUAGAACUAGUGGAUCCCCCGGCGCCCGGCGGCUCGAGCCCGGGUAAGCGUAAAUAGUCUGCAUGCCGCCGGGCGCCAUGCCUGCAGGUCGACUCUAGAAAACAUG”, the binding signal with PUM1 PUF domain R8-HFT was 3.48 log2 enrichment (interaction score).

For “GGCUAGAACUAGUGGAUCCCCCGGCGCCCGGCGGCUCGAGCCCGGGUAAGUGUAAAUUGUCUGCAUGCCGCCGGGCGCCAUGCCUGCAGGUCGACUCUAGAAAACAUG”, the binding signal in the test with PUM1 PUF domain R1-RSQ is 5.08 log2 enrichment (interaction score); with PUM1 PUF domain R1-SWR it was 0.84 log2 enrichment (interaction score).

With “GGCUAGAACUAGUGGAUCCCCCGGCGCCCGGCGGCUCGAGCCCGGGUAAGGGUAAAUAGUCUGCAUGCCGCCGGGCGCCAUGCCUGCAGGUCGACUCUAGAAAACAUG”, in the test with PUM1 PUF domain R8-QWK, the binding signal is 3.09 log2 enrichment (interaction score).

In the case of “GGCUAGAACUAGUGGAUCCCCCGGCGCCCGGCGGCUCGAGCCCGGGUAAGUGUAAAUAGUCUGCAUGCCGCCGGGCGCCAUGCCUGCAGGUCGACUCUAGAAAACAUG”, the binding signal in the test with PUM1 PUF domain R8-QWK is 2.09 log2 enrichment (interaction score); in the test with PUM1 PUF domain R6-LWT, 6.06 log2 enrichment (interaction score); in the test with PUM1 PUF domain R4-AHV, 4.52 log2 enrichment (interaction score); in the test with PUM1 PUF domain R4-PYF, 7.96 log2 enrichment (interaction score); with PUM1 PUF domain R4-WAV, 2.33 log2 enrichment (interaction score); in the test with PUM1 PUF domain R5-RYP, 2.37 log2 enrichment (interaction score). Besides, the binding signal with PUM1 PUF domain R2-SWF was 1.61 log2 enrichment (interaction score).
